Assay results reported in PubChem BioAssay (NCATS).
Inconclusive results are not listed. Active and inactive are the calls of the source. The call rests on the fitted dose curve; in most records, active means well fitted curve in the direction sought with a large enough effect; inconclusive means small, poorly fitted or top-dose-only effect, or another doubt; inactive means no such curve, though single readings can be large; an effect the other way counts as inactive or inconclusive.

Experiments:
[1] = molecular target: Calcium and integrin-binding protein 1 (Homo sapiens) (UniProt Q99828); assay: Primary qHTS for Identification of Calcium Integrin Binding Protein 1 (CIB1) Competitor (AID 1508620); details: CIB1-GST / FITC-alphaIIb peptide fluorescence polarization; series mostly up to 57.7 µM;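 further: GST tagged CIB1 binding a fluorescein labelled alphaIIb integrin peptide tracer; top concentration of the series differs between compounds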
Chain of Calcium and integrin-binding protein 1 (Homo sapiens) (Q99828 whole entry, looked up): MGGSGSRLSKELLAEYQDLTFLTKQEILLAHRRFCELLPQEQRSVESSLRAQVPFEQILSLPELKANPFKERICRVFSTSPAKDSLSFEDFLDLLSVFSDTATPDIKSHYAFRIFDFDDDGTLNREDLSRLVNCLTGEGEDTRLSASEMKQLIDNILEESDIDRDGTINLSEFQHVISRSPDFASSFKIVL
Procedure, shortened: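 Fluorescence polarization competition: CIB1-GST (1 uM final) preincubated with compound 15 min at room temperature, then FITC-labeled alphaIIb peptide (100 nM final) added for another 15 min. Polarization read at Ex 480/Em 540.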

[2] = Primary qHTS for inhibitors of nuclear receptor binding SET domain protein 2 (NSD2) in an isogenic RCH-ACV NSD2 p.E1099K mutant (9B) (AID 1645876); details: RCH-ACV NSD2 E1099K (9B) viability, CellTiter-Glo, 72 h; series mostly up to 44.9 µM; further: nearly all actives have a fitted effect of over 70% in size
[3] = Primary qHTS for inhibitors of nuclear receptor binding SET domain protein 2 (NSD2) in an RCH-ACV wild type WT cells (2C) (AID 1645877); details: RCH-ACV (leukaemia line) NSD2 WT (2C) viability, CellTiter-Glo, 72 h; series mostly up to 44.9 µM; further: nearly all actives have a fitted effect of over 70% in size
On the % scale 0 is the no-effect control and ±100 the full control effect.

C/C=C(\C)C(=O)OC[C@H]1O[C@H](O[C@H]2O[C@H](CO)[C@@H](O)[C@H](O)[C@H]2O[C@@H]2O[C@H](CO)[C@@H](O)[C@H](O)[C@H]2O)[C@H](O[C@@H]2O[C@H](CO)[C@@H](O)[C@H](O)[C@H]2O)[C@@H](O)[C@@H]1O
inactive: Potency [1] | Potency [2] | Potency [3]

C[C@@H]1O[C@@H](O[C@H]2[C@H](OC(=O)[C@]34CCC(C)(C)C[C@H]3C3=CCC5[C@@]6(C)CC[C@H](O[C@@H]7O[C@H](CO[C@@H]8OC[C@H](O)[C@H](O)[C@H]8O[C@@H]8OC[C@@H](O)[C@H](O)[C@H]8O)[C@@H](O)[C@H](O)[C@H]7O)C(C)(C)C6CC[C@@]5(C)[C@]3(C)C[C@H]4O)O[C@H](CO)[C@@H](O)[C@@H]2O)[C@H](O[C@@H]2O[C@H](CO)[C@@H](O)[C@H](O)[C@H]2O)[C@H](O)[C@H]1O[C@@H]1OC[C@@H](O)[C@H](O[C@@H]2OC[C@@H](O)[C@H](O)[C@H]2O)[C@H]1O (stereo not given in full)
inactive: activity change, negative = inhibition [1] 0.603% [at 12.4 µM] | activity change, negative = viability loss [2] 4.39% [at 4.96 µM] | activity change, negative = cell killing [3] 4.37% [at 4.96 µM]

O=C(Cc1ccccc1)OC[C@H]1O[C@H](O[C@H]2O[C@H](CO)[C@@H](O)[C@H](O)[C@H]2O)[C@H](O)[C@@H](O)[C@@H]1O
inactive: Potency [1] | Potency [2] | Potency [3]

COC(=O)C1=COC(O[C@@H]2O[C@H](CO)[C@@H](O)[C@H](O)[C@H]2O)/C(=C\COC(=O)/C=C/c2ccccc2)C1CC(=O)OCCc1ccc(O)cc1 (stereo not given in full)
inactive: Potency [1] | Potency [2] | Potency [3]

CC1(O)CC(O)C2C(C(=O)O)=COC(OC3OC(CO)C(O)C(O)C3OC(=O)/C=C/c3ccc(O)cc3)C21 (stereo not given)
inactive: Potency [1] | Potency [2] | Potency [3]

CC(C)C1NC(=O)C(CC2(O)c3ccccc3N3C(=O)C(Cc4ccccc4)NC32)NC1=O (stereo not given)
inactive: Potency [1] | Potency [2] | Potency [3]

COC(=O)C1C(c2ccc(O)cc2)C(C(=O)O)C1c1ccc(O)cc1 (stereo not given)
inactive: Potency [1] | Potency [2] | Potency [3]

Cn1nccc1-c1ccccc1Oc1ccc(S(=O)(=O)Nc2nccs2)cc1C#N
inactive: Potency [1] | Potency [2] | Potency [3]

CC(=O)O[C@@H]1C(=O)C(C)=C(CCC(C)CC(=O)O)[C@@]2(C)CCCC(C)(C)C12 (stereo not given in full)
inactive: Potency [1] | Potency [2] | Potency [3]

COC(=O)C(Cc1ccccc1)NC(=O)c1ccccc1 (stereo not given)
inactive: Potency [1] | Potency [2] | Potency [3]

O=C(O)c1cccc(C(=O)CCC2OC(n3cnc4c(=O)[nH]cnc43)C(O)C2O)c1 (stereo not given)
inactive: Potency [1] | Potency [2] | Potency [3]

COC(=O)C1=C[C@@H](O)[C@@H](O)[C@H](O[C@@H]2O[C@H](CO)[C@@H](O)[C@H](O)[C@H]2OC(=O)/C=C/c2ccccc2)C1
inactive: Potency [1] | Potency [2] | Potency [3]

CC/C=C\C(O)C(O)C1=C(C)C(=O)C2(O1)C(=O)NC(OC)(C(=O)c1ccccc1)C2O (stereo not given)
inactive: Potency [1] | Potency [2] | Potency [3]

O=C(OCC(O)CO[C@@H]1O[C@H](C(=O)O)[C@@H](O)[C@H](O)[C@H]1O)c1ccccc1 (stereo not given in full)
inactive: Potency [1] | Potency [2] | Potency [3]

CC1CCC2(C)CCC3(C)C(=CCC4C5(C)CCC(O)C(C)(C(=O)O)C5CCC43C)C2C1C (stereo not given)
inactive: Potency [1] | Potency [2] | Potency [3]

CC(=O)OC1(C)CC(O)C2(O)C=COC(OC3OC(CO)C(O)C(O)C3O)C12 (stereo not given)
inactive: Potency [1] | Potency [2] | Potency [3]

COC1OC(OC)C(O)(CCC2(C)C(C)CCC3(C)C2CC(O)C(O)C32CO2)C1O (stereo not given)
inactive: Potency [1] | Potency [2] | Potency [3]

C[C@]12CCC[C@](C)(C(=O)O)C1[C@@H](O)[C@@H](O)C13CC(CCC12)C(CO)(O[C@@H]1O[C@H](CO)[C@@H](O)[C@H](O)[C@H]1O)C3 (stereo not given in full)
inactive: Potency [1] | Potency [2] | Potency [3]

CC1(C)CC[C@]2(C(=O)O[C@@H]3O[C@H](CO)[C@@H](O)[C@H](O)[C@H]3O)CC[C@]3(C)C(=CCC4[C@@]5(C)CC[C@H](O[C@@H]6O[C@H](C(=O)O)[C@@H](O[C@@H]7O[C@H](CO)[C@@H](O)[C@H](O)[C@H]7O)[C@H](O)[C@H]6O[C@@H]6O[C@H](CO)[C@@H](O)[C@H](O)[C@H]6O)C(C)(C)C5CC[C@]43C)C2C1 (stereo not given in full)
inactive: Potency [1] | activity change, negative = viability loss [2] 4.56% [at 9.23 µM] | activity change, negative = cell killing [3] 4.58% [at 9.23 µM]

O=C(Cc1ccc(Cl)cc1)Nc1cnccc1C(=O)O
inactive: Potency [1] | Potency [2] | Potency [3]

CCN1CCN(C(=O)N[C@@H](C(=O)N[C@@H]2C(=O)N3[C@@H]2SC(C)(C)[C@@H]3C(=O)O)c2ccccc2)C(=O)C1=O
inactive: Potency [1] | Potency [2] | Potency [3]

OC[C@@]1(O)CO[C@H](OC[C@H]2O[C@@H](OCCc3ccccc3)[C@H](O)[C@@H](O)[C@@H]2O)[C@@H]1O
inactive: Potency [1] | Potency [2] | Potency [3]

C=C1CC[C@]2(C(=O)O[C@@H]3O[C@H](CO)[C@@H](O)[C@H](O)[C@H]3O)CC[C@]3(C)C(=CCC4[C@@]5(C)C[C@H](O)[C@@H](O[C@@H]6O[C@H](C(=O)O)[C@@H](O)[C@H](O)[C@H]6O)[C@](C)(C=O)C5CC[C@]43C)C2C1 (stereo not given in full)
inactive: Potency [1] | activity change, negative = viability loss [2] -1.03% [at 9.23 µM] | activity change, negative = cell killing [3] -2.63% [at 9.23 µM]

C/C=C1/C[N+](C)([O-])C2Cc3c([nH]c4ccccc34)C(=O)CC1C2C(=O)OC (stereo not given)
inactive: Potency [1] | Potency [2] | Potency [3]

CC(=O)OC(C)C(C)(O)C(=O)O[C@@H]1CC[C@]2(C)CC(=O)C(=C(C)C)C[C@H]2[C@]1(C)OC(C)=O (stereo not given in full)
inactive: Potency [1] | Potency [2] | Potency [3]

C=C1CCc2occ(C)c2[C@H]2[C@H]1[C@@]13O[C@@]1(C[C@@H](C)[C@H]3OC(C)=O)[C@H]1O[C@@]21C
inactive: Potency [1] | Potency [2] | Potency [3]

CC(C)CC(=O)O[C@@H]1O[C@H](CO)[C@@H](O[C@H]2O[C@H](C)[C@@H](N[C@H]3C=C(CO)[C@@H](O[C@H]4O[C@H](CO)[C@@H](O[C@H]5O[C@H](CO)[C@@H](O[C@H]6O[C@H](CO)[C@@H](O)[C@H](O)[C@H]6O)[C@H](O)[C@H]5O)[C@H](O)[C@H]4O)[C@H](O)[C@H]3O)[C@H](O)[C@H]2O)[C@H](O)[C@H]1O
inactive: Potency [1] | activity change, negative = viability loss [2] 3.07% [at 9.23 µM] | outcome [3] inactive [at 9.23 µM]

CNc1nc(Cc2ccccc2)nc2c1CCNC[C@@H]2C
inactive: Potency [1] | Potency [2] | Potency [3]

Cc1ccc(-c2c(-c3nn(C)c4ncnc(N5CC[C@H](N6CCCCC6)C5)c34)cnn2C)cc1
inactive: Potency [1] | Potency [2] | Potency [3]

CCC(C)/C=C(C)/C=C/C1=CC2=C(Cl)C(=O)C(C)(OC(C)=O)C(=O)C2=CN1C(CCCN=C(N)N)C(=O)O (stereo not given)
inactive: Potency [1] | Potency [2] | Potency [3]

CC1=C2CC(=O)C(C)CC/C=C(\C)CC2OC1=O (stereo not given)
inactive: Potency [1] | Potency [2] | Potency [3]

CC(C)[C@@H](C(=O)O)N1Cc2c(cc(O)c3c2O[C@]2(C3)[C@H](C)CCC3C(C)(C)[C@H](O)[C@H](O)C[C@@]32C)C1=O (stereo not given in full)
inactive: Potency [1] | Potency [2] | Potency [3]

C=C(COC(=O)CC(C)C)C1Cc2cc(C(C)=O)ccc2O1 (stereo not given)
inactive: Potency [1] | Potency [2] | Potency [3]

COc1cc(O[C@@H]2O[C@H](CO[C@H]3OC[C@](O)(CO)[C@H]3O)[C@@H](O)[C@H](O)[C@H]2O)cc(OC)c1O
inactive: Potency [1] | Potency [2] | Potency [3]

Cc1occc(=O)c1O[C@@H]1O[C@H](CO)[C@@H](O)[C@H](O)[C@H]1O
inactive: Potency [1] | Potency [2] | Potency [3]

O=C(O)CCc1c(C(=O)O)[nH]c2cc(Cl)cc(Cl)c12
inactive: Potency [1] | Potency [2] | Potency [3]

O=C1NC(=O)/C(=C/c2cccc(C(F)(F)F)c2)S1
inactive: Potency [1] | Potency [2] | Potency [3]

C/C=C(\C)C(=O)OC[C@H]1O[C@@H](O[C@H]2[C@@H](O[C@H]3O[C@H](COC(=O)/C(C)=C/C)[C@@H](O)[C@H](O)[C@H]3O[C@@H]3O[C@H](CO)[C@@H](O)[C@H](OC(=O)/C(C)=C/C)[C@H]3O)O[C@H](COC(=O)/C(C)=C/C)[C@@H](O)[C@@H]2O)[C@H](O)[C@@H](O)[C@@H]1O
inactive: Potency [1] | activity change, negative = viability loss [2] -4.56% [at 9.23 µM] | activity change, negative = cell killing [3] -10.6% [at 9.23 µM]

CC1(C)CC[C@]2(C(=O)O[C@@H]3O[C@H](CO)[C@@H](O)[C@H](O)[C@H]3O)CC[C@]3(C)C(=CCC4[C@@]5(C)C[C@H](O)[C@H](O[C@@H]6O[C@H](C(=O)O)[C@@H](O)[C@H](O)[C@H]6O)[C@@](C)(CO)C5CC[C@]43C)C2C1 (stereo not given in full)
inactive: activity change, negative = inhibition [1] 0.901% [at 12.4 µM] | activity change, negative = viability loss [2] -12.9% [at 9.23 µM] | activity change, negative = cell killing [3] -7.01% [at 9.23 µM]

O=C(/C=C/c1ccc(O)cc1)O[C@H]1[C@H](OC2CCCCC2O)O[C@H](CO)[C@@H](O)[C@@H]1O (stereo not given in full)
inactive: Potency [1] | Potency [2] | Potency [3]

COc1cc(O)cc(C)c1C(=O)O[C@H]1[C@@H](O)[C@@H](n2ccc(=O)[nH]c2=O)O[C@@H]1CO
inactive: Potency [1] | Potency [2] | Potency [3]

COC(=O)C1=CO[C@@H](O[C@@H]2O[C@H](CO)[C@@H](O)[C@H](O)[C@H]2O)[C@@H]2[C@@H](CO)[C@@H](O)C(O)[C@H]12 (stereo not given in full)
inactive: Potency [1] | Potency [2] | Potency [3]

C[C@]1(OC(=O)/C=C/c2ccccc2)C[C@@H](O)[C@]2(O)C=CO[C@@H](O[C@@H]3O[C@H](CO)[C@@H](O)[C@H](O)[C@H]3O)[C@@H]21
inactive: Potency [1] | Potency [2] | Potency [3]

C/C=C(/C)C(=O)O[C@H]1C[C@]2(C)O[C@@H]2[C@@H](OC(C)=O)[C@@]2(C)CC[C@@](O)(C(C)C)[C@H]12
inactive: Potency [1] | Potency [2] | Potency [3]

CC1CCC2C(C)(C)C(O)C(O)CC2(C)C12Cc1c(O)cc(CO)c(C=O)c1O2 (stereo not given)
inactive: Potency [1] | Potency [2] | Potency [3]
